Here are results for eight compounds from PubChem BioAssay (NCI).

What all share (assay): NCI-60 one-dose screen, 48 h (100 = growth as untreated, 0 = no growth, -100 = all killed)
What all share (details): 10 µM unless noted

In assay [1] the test system is HCT-15 colon.
Assay [2] deals with HT29 colon.
Assay [3] has as its system SNB-75 CNS.
Assay [4] relates to SNB-19 CNS.
The test system of assay [5] is U251 CNS.
In assay [6] the test system is PC-3 prostate.
The test system of assay [7] is SK-MEL-5 melanoma.
Assay [8] has as its system UACC-62 melanoma.
For assay [9], the system named is LOX IMVI melanoma.
Assay [10] has as its system SK-MEL-28 melanoma.
The test system of assay [11] is SK-MEL-2 melanoma.
In assay [12] the test system is EKVX NSCLC.
In assay [13] the test system is SN12C renal.
The subject of assay [14] is UO-31 renal.
Assay [15] has as its system TK-10 renal.
Assay [16] relates to ACHN renal.
In assay [17] the test system is CAKI-1 renal.
Assay [18] concerns A498 renal.
The subject of assay [19] is CCRF-CEM leukemia.
In assay [20] the test system is MOLT-4 leukemia.

Compounds without any hit were thinned out: in the full panel of roughly 83,000, 20% have a hit.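 Cells were grown in 96-well plates and exposed to the test compound at a single concentration for 48 hours; results are reported as percent growth, with values below 10 considered active.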 Values without a mark were called inactive. The source made the active and inactive calls.

`CCOC(=O)c1c(C)n2c(=O)cc(C)c3c(OC(C)=O)c(OC(C)=O)cc1c32`: the growth in assay [1] was 41.2%; in [2], 102%; in [3], 74.1%; in assay [4], 72%; in assay [5] it was 50.9%; in assay [6], 59.2%. Also, the growth in assay [7] was 50.3%; in [8], 76.2%; in assay [9], 42.4%; in assay [10], 64.7%; in assay [11], 87%; in assay [12], 93.1%. Further, the growth in [13] is 74.3%; in assay [14] it was 71%; in assay [15], 96%; in assay [16], 58.3%; in assay [17], 72.2%; in assay [18], 116%. Also, the growth is 3.61% (active) in [19] and 19.3% in assay [20].
As for `COc1ccc(C2CC(=O)Oc3c(OC)c4c(c(OC)c32)OCO4)cc1` (stereo not given), the growth in assay [1] was 87.6%; in [2] it was 99.4%; in assay [3] it was 98.6%; in assay [4], 107%; in [5], 99.6%; in assay [6], 106%. Moreover, the growth in [7] was 105%; in assay [8], 91.1%; in assay [9], 90.3%; in [10], 95.6%; in assay [11], 101%; in assay [12], 101%. Moreover, the growth in assay [13] was 98%; in assay [14], 84.7%; in [15] it was 96.4%; in assay [16], 103%; in assay [17], 96.8%; in assay [18], 88.7%. Also, the growth was 88.9% in assay [19] and 96.3% in assay [20].
Take `Cc1ccc(-c2nc(C#N)c(S(=O)(=O)n3nc(C)cc3N)o2)cc1`: the growth was 49.2% in assay [1]; 50.1% in [2]; 97.6% in assay [3]; 97.5% in assay [4]; 95.4% in [5]; 85% in [6]. Moreover, the growth in assay [7] was 90%; in assay [8], 96.1%; in assay [9], 56.4%; in [10] it was 93.8%; in assay [11], 98.3%; in [12] it was 121%. In addition, the growth in assay [13] was 90.1%; in assay [14], 79.8%; in [15], -64.9% (active); in [16], -37.8% (active); in assay [17], 82%; in assay [18] it was 76.1%. For the same compound, the values for the growth in assay [19] and in [20] were -18.8% (active) and -38% (active), respectively.
Take `NC(=O)[C@@H]1Cc2ccccc2CN1C(=O)c1ccc2c(c1)Cc1ccccc1-2`: the growth in [1] is 74.6%; in assay [2] it was 89.1%; in assay [3], 85.7%; in assay [4] it was 86.7%; in assay [5] it was 83%; in [6] it was 61.9%. Further, the growth is 46.6% in [7]; -36.9% (active) in [8]; 90.8% in [9]; 116% in [10]; 92.8% in [11]; 83.1% in [12]. In addition, the growth was 92.4% in assay [13]; 61.3% in [14]; 93.4% in assay [15]; 90.5% in [16]; 80.9% in assay [17]; 89.2% in [18]. Moreover, the growth in [19] was 81.9%; in assay [20], 71.1%.
In the case of `CO[C@H]1CC(c2ccc[nH]2)=N[C@]12O[C@@H](C)C[C@@H]1CCCCCCCc3ccc([nH]3)[C@H]12`, the growth in assay [1] is 10.4%; in assay [2], 12.3%; in assay [3], 3.5% (active); in assay [4] it was 55.4%; in [5], 19.7%; in assay [6], 42.2%. Moreover, the growth is -38.4% (active) in assay [7]; -47.8% (active) in [8]; -45.1% (active) in assay [9]; 38.6% in assay [10]; -16.2% (active) in [11]; 29.4% in assay [12]. For the same compound, the growth was 33.6% in [13]; -15.6% (active) in [14]; 15% in [15]; 8.05% (active) in assay [16]; 9.32% (active) in assay [17]; 57.4% in [18]. For the same compound, the values for the growth in assay [19] and in [20] were 22.7% and 20.6%, respectively.
For `O=C1/C(=C/c2ccc(Br)cc2)COc2ccc(O)cc21`, the growth in assay [1] was 42.5%; in assay [2], 28.9%; in assay [3], 92.7%; in assay [4], 87.3%; in assay [5], 57%; in assay [6], 77.4%. Besides, the growth was 96% in [7]; 79.3% in assay [8]; -1.48% (active) in [9]; 97.7% in [10]; 107% in [11]; 98.5% in [12]. Further, the growth was 73.3% in assay [13]; 47.9% in [14]; 99.1% in [15]; 86.7% in [16]; 80.1% in [17]; 103% in assay [18]. The growth in assay [19] is 1.32% (active); in assay [20] it was 16.6%.
For `N#Cc1nn(-c2ccccn2)c(N)c1C#N`, the growth in assay [1] is 102%; in assay [2], 86.4%; in [3] it was 87.3%; in [4] it was 101%; in assay [5], 103%; in assay [6] it was 95.4%. For the same compound, the growth was 104% in assay [7]; 99.1% in assay [8]; 101% in assay [9]; 105% in [10]; 93.7% in assay [11]; 94% in assay [12]. The growth in [13] was 105%; in assay [14], 91.1%; in assay [15], 98.7%; in assay [16] it was 99.6%; in assay [17], 92.7%; in [18], 106%. Besides, the growth in [19] was 105%; in [20], 92.9%.
Regarding `Nc1ncnc2c1N=C(c1ccc([N+](=O)[O-])cc1)CC(c1ccc3c(c1)OCO3)N2` (stereo not given), the growth was 103% in assay [1]; 97.3% in assay [2]; 69.1% in assay [3]; 83.6% in assay [4]; 89% in [5]; 72.6% in [6]. In addition, the growth in [7] was 80.2%; in [8], 77.9%; in assay [9] it was 85.3%; in [10] it was 108%; in assay [11], 59.6%; in assay [12] it was 86%. Also, the growth in assay [13] was 102%; in assay [14] it was 55.7%; in assay [15], 107%; in assay [16], 88.3%; in [17] it was 89.6%; in assay [18] it was 87.4%. Further, the growth is 65% in assay [19] and 84.1% in assay [20].
